Calls of active or inactive are those of the source.
What was measured:
[1] = optical density shifts of acrAB sulA E. coli – strain DRC41, OD650, 48 h, E. coli filamentation inducer project, primary screen (AID 1152); conditions: higher = more signal, called active from +8 up or from −8 down;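 note: E. coli MC1000 strain DRC41 lacking acrAB efflux pump and sulA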
[2] = probe aLefty1 binding on compound microarray – biochemical, small-molecule microarray, 635/667 nm fluorescence, primary screen (AID 1153); conditions: higher = more signal;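 note: score merges spot fluorescence with signal-to-noise ratio from the scanned slide images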
[3] = plasmodial surface anion channel blockers, osmotic lysis – cell-based, P. falciparum Indochina, OD700, 1 h, primary screen (AID 1154); conditions: P. falciparum Indochina infected RBC osmotic lysis, higher = more signal, called active from +8 up or from −8 down
[4] = plasmodial surface anion channel blockers, osmotic lysis – cell-based, P. falciparum Indochina, OD700, 2 h, primary screen (AID 1155);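 note: lysis reports solute entry through the parasite surface anion channel PSAC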; conditions: P. falciparum Indochina infected erythrocytes, higher = more signal, called active from +8 up or from −8 down
[5] = changes in parasitized red cell lysis, either direction – P. falciparum Indochina, OD700, 3 h, PSAC antagonist project, primary screen (AID 1156); conditions: P. falciparum-infected erythrocytes, osmotic lysis, higher = more signal, called active from +8 up or from −8 down
[6] = plasmodial surface anion channel blockers, osmotic lysis – cell-based, P. falciparum Indochina, OD700, 18 h, primary screen (AID 1157); conditions: P. falciparum Indochina infected erythrocytes, osmotic lysis OD700, 18 h; higher = more signal, called active from +8 up or from −8 down
[7] = S6 kinase pathway phospho-S6 level changes – cell-based, A549, cytoblot, luminescence, serum-stimulated, primary screen (AID 1158); conditions: 5 h, higher = more signal;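 note: serum-stimulated A549 lung adenocarcinoma cells; signal is phosphorylated S6 detected by cytoblot immunostaining with HRP secondary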
[8] = target: NADPH oxidase 2 (Homo sapiens) (UniProt P04839); assay: compounds shifting NOX2 Amplex Red fluorescence – cell-based, HEK293-NOX2, PMA-stimulated, NOX inhibitor project, primary screen (AID 1159); conditions: 45 min, higher = more signal, called active from +8 up or from −8 down; note: test concentration not given here
[9] = target: NADPH oxidase 4 (Homo sapiens) (UniProt Q9NPH5); assay: compounds shifting NOX4 Amplex Red fluorescence – cell-based, HEK293-NOX4, tetracycline-induced, NOX inhibitor project, primary screen (AID 1160); conditions: HEK293-NOX4, Amplex Red H2O2 fluorescence, 45 min; higher = more signal, called active from +8 up or from −8 down
[10] = target: NADPH oxidase 5 (Homo sapiens) (UniProt Q96PH1); assay: compounds shifting NOX5 Amplex Red fluorescence – cell-based, HEK293-NOX5, NOX inhibitor project, primary screen (AID 1161); conditions: HEK293-NOX5, ionomycin, 45 min, higher = more signal
[11] = compound effects on lung adenocarcinoma cell viability – A549, calcein-AM fluorescence, 48 h, basal, profiling panel (AID 1162); conditions: higher = more signal; note: test concentration not given here
[12] = compound effects on differentiated 3T3-L1 adipocyte viability – cell-based, 3T3-L1 adipocytes, calcein-AM fluorescence, 48 h, basal, profiling panel (AID 1163); conditions: 3T3-L1 adipocytes viability, higher = more signal; note: test concentration not given here
[13] = compound effects on hepatocellular carcinoma cell viability – HepG2, calcein-AM fluorescence, 48 h, basal, profiling panel (AID 1164); conditions: higher = more signal; note: test concentration not given here
[14] = compound effects on multiple myeloma cell viability – MM1S, calcein-AM fluorescence, 48 h, basal, profiling panel (AID 1165); conditions: higher = more signal; note: test concentration not given here
[15] = calcein-AM signal in unstimulated myeloma cells – cell-based, calcein-AM fluorescence, 48 h, PK04 Diversity Set, profiling panel (AID 1166); conditions: RPMI8226 myeloma viability, higher = more signal;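 note: cells grown under basal conditions without added stimulus; test concentration not given here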
[16] = JC-1 mitochondrial signal, unstimulated HepG2 cells – cell-based, JC-1 fluorescence, 24 h, 100 nL compound, profiling panel (AID 1167); conditions: HepG2 mitochondrial potential, higher = more signal; note: test concentration not given here
[17] = JC-1 mitochondrial signal, unstimulated adipocytes – cell-based, JC-1 fluorescence, 3T3-L1 adipocytes, 24 h, 100 nL compound, profiling panel (AID 1168); conditions: JC-1 mitochondrial fluorescence, higher = more signal, called active from +8 up or from −8 down; note: test concentration not given here
[18] = JC-1 mitochondrial signal, unstimulated myeloma cells – cell-based, JC-1 fluorescence, RPMI8226, 24 h, 100 nL compound, profiling panel (AID 1169); conditions: JC-1 mitochondrial potential fluorescence, higher = more signal; note: test concentration not given here
[19] = JC-1 mitochondrial signal, unstimulated MM1S myeloma – cell-based, JC-1 fluorescence, 24 h, 100 nL compound, profiling panel (AID 1170); conditions: MM1S mitochondrial potential, higher = more signal; note: test concentration not given here
[20] = resazurin metabolic signal in A549 cells – cell-based, resazurin fluorescence, 24 h, PK04 Diversity Set, profiling panel (AID 1171); conditions: A549 viability, higher = more signal, called active from +8 up or from −8 down; note: test concentration not given here

Sequence of NADPH oxidase 2 (Homo sapiens) (P04839 whole entry, looked up): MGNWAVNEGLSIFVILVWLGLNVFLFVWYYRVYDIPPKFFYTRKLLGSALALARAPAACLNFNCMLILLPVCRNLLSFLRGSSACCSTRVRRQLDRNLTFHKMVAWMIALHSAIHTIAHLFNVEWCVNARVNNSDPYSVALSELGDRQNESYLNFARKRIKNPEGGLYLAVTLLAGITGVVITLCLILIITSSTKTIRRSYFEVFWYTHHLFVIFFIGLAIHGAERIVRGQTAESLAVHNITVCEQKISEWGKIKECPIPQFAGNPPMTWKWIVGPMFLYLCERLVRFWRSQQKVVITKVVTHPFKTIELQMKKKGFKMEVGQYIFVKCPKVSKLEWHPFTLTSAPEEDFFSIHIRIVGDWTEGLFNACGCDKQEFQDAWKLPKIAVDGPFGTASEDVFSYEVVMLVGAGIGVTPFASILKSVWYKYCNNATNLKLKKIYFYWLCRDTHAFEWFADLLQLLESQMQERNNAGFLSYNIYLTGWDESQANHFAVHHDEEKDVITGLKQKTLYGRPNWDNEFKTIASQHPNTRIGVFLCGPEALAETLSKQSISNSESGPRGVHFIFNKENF
Sequence of NADPH oxidase 5 (Homo sapiens) (Q96PH1 whole entry, looked up): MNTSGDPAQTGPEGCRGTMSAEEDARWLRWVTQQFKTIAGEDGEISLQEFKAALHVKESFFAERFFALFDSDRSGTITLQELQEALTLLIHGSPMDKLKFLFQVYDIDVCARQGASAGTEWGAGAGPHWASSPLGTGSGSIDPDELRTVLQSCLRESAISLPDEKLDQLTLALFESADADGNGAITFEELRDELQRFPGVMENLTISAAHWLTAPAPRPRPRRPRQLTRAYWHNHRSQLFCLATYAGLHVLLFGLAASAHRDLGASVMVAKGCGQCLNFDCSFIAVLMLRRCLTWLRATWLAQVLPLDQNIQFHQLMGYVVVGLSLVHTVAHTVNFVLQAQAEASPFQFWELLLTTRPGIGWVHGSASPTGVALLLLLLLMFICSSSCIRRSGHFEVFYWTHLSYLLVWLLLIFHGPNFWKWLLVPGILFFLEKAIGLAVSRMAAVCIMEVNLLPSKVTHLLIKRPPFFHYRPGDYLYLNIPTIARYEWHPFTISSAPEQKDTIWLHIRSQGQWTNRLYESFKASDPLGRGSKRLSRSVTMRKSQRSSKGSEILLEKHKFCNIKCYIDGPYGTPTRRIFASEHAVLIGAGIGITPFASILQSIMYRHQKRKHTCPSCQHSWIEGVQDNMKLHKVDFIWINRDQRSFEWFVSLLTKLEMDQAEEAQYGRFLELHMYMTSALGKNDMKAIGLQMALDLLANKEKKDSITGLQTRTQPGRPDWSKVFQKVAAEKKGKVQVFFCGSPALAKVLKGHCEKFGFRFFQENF
Sequence of NADPH oxidase 4 (Homo sapiens) (Q9NPH5 whole entry, looked up): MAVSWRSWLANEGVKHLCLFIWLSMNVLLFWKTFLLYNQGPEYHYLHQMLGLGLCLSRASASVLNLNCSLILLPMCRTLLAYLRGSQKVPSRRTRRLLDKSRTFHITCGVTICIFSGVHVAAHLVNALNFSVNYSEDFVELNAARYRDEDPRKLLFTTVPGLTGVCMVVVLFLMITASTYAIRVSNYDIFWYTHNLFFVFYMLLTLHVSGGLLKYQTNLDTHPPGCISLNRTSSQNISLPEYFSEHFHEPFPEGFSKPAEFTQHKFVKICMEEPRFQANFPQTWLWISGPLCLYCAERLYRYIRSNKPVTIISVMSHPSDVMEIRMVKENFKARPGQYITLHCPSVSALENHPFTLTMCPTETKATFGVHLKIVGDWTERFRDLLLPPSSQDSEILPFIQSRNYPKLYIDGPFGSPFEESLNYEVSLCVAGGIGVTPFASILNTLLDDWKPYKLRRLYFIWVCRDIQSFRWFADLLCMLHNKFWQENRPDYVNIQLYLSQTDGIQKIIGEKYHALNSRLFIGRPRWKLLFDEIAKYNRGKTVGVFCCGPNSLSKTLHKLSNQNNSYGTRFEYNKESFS

Row | SMILES | z-score [1] | composite z-score [2] | z-score [3] | z-score [4] | z-score [5] | z-score [6] | z-score [7] | z-score [8] | z-score [9] | z-score [10] | z-score [11] | z-score [12] | z-score [13] | z-score [14] | z-score [15] | z-score [16] | z-score [17] | z-score [18] | z-score [19] | z-score [20]
1 | C=CC[C@]1(C(=O)N(C)C)N=C(c2ccc(OCCCO)cc2)O[C@H]1c1ccccc1 | 1.17 (inactive) | 0.325 | 28.3 (active) | 17.7 (active) | 3.55 (inactive) | 1.46 (inactive) | 1.41 | -2.39 (inactive) | -0.252 (inactive) | -4.75 | 0.203 | 1.17 | -0.308 | -0.27 | -1.19 | 1.5 | 0.644 (inactive) | -0.741 | -1.33 | 1.32 (inactive)
2 | CC(C)CCC[C@@H](C)[C@H]1CC[C@@]2(C)C3=C(CC[C@]12C)[C@@]1(C)CC[C@H](OC(=O)C(C)(C)C)C(C)(C)C1CC3 (stereo not given in full) | 0.836 (inactive) | -0.374 | -0.0452 (inactive) | -0.698 (inactive) | -0.647 (inactive) | -1.07 (inactive) | 2.9 | 0.249 (inactive) | 0.4 (inactive) | 1.29 | 2.49 | 1.66 | 1.12 | 0.933 | -0.129 | 1.15 | 0.39 (inactive) | 0.363 | -1.44 | 0.221 (inactive)
3 | CC(C)CNC(=O)[C@@]1(C)c2ccccc2C(=O)N(Cc2ccccc2)[C@H]1c1ccc(CO)cc1 | -0.743 (inactive) | -0.16 | 3.11 (inactive) | 0.122 (inactive) | 0.709 (inactive) | 0.0589 (inactive) | 0.11 | -0.912 (inactive) | 0.0265 (inactive) | -1.13 | -0.151 | -0.751 | -0.323 | -0.408 | 0.0402 | 0.164 | -0.491 (inactive) | 0.0136 | -0.216 | 0.407 (inactive)
4 | COC(=O)c1ccc(OC)c(/C=C\CC(CCc2ccccc2)OC(=O)c2ccncc2)c1 (stereo not given) | -0.295 (inactive) | -0.251 | 17.9 (active) | 3.19 (inactive) | 0.533 (inactive) | 0.672 (inactive) | -0.224 | -0.392 (inactive) | 0.67 (inactive) | -0.11 | -0.568 | 0.115 | -0.457 | -2.19 | -2.2 | -1.28 | -1.32 (inactive) | -0.745 | 0.256 | 2.06 (inactive)
5 | O=C(NCc1ccccc1)[C@]1(Cc2ccccc2)N=C(c2ccc(OCCCO)cc2)O[C@@H]1c1ccccc1 | -2.04 (inactive) | -0.225 | 30.1 (active) | 22.5 (active) | 0.578 (inactive) | 2.53 (inactive) | -0.397 | 0.158 (inactive) | -0.503 (inactive) | -0.855 | -2.44 | 0.709 | -1.83 | -2.57 | -4.2 | 0.683 | 0.145 (inactive) | -1.21 | -1.24 | 0.0976 (inactive)
6 | CC1=C2[C@@H](CCc3ccccc3)OB(O)C[C@@H]2[C@@H]2C(=O)C=CC(=O)[C@@H]2C1 | -0.23 (inactive) | 0.0402 | 2.27 (inactive) | 0.229 (inactive) | 0.236 (inactive) | 0.182 (inactive) | 0.166 | -0.128 (inactive) | -2 (inactive) | -3.15 | -0.223 | 0.36 | -0.63 | -3.38 | -3.64 | -3.63 | -1.5 (inactive) | -1.12 | -2.78 | -0.247 (inactive)
7 | CC(C)N1C(=O)c2ccccc2[C@](C)(C(=O)O)[C@@H]1c1ccc(CO)cc1 | -0.308 (inactive) | 0.0451 | 0.268 (inactive) | -0.103 (inactive) | 0.209 (inactive) | 0.352 (inactive) | 0.256 | 0.229 (inactive) | -0.166 (inactive) | -1.27 | -0.786 | 0.0073 | -0.876 | 0.0364 | 0.0868 | 0.0703 | 0.597 (inactive) | 0.663 | -0.188 | 0.069 (inactive)
8 | COc1ccc(C(=O)Nc2ccc3c(c2)[C@]2(O[C@@H](CCO)[C@H]([Si](C)(C)c4ccc(OC)cc4)[C@H]2C)C(=O)N3Cc2ccccc2)cc1 | 0.257 (inactive) | -0.147 | 4.99 (inactive) | 1.42 (inactive) | 2.07 (inactive) | -0.237 (inactive) | 0.776 | -5.81 (inactive) | -1.21 (inactive) | 0.304 | -1.34 | 1.39 | -2.56 | -2.64 | -2.99 | 0.00933 | -0.0069 (inactive) | -0.965 | -0.497 | -2.42 (inactive)
9 | C=CCC(OC(C)=O)[C@@H]1[C@@H](N(Cc2ccc(-c3ccccc3)cc2)C(=O)c2cccc3ccccc23)c2cc(OCCCO)ccc2N1C(=O)c1ccc2ccccc2n1 (stereo not given in full) | 0.214 (inactive) | 0.123 | 1.01 (inactive) | 0.569 (inactive) | -0.745 (inactive) | 0.357 (inactive) | 0.332 | 0.772 (inactive) | -0.294 (inactive) | -3.7 | 0.479 | 0.522 | 0.833 | -0.318 | 0.116 | 3.07 | 0.0656 (inactive) | -0.0127 | 0.506 | 0.131 (inactive)
10 | NCCCCCCNC(=O)[C@H]1C[C@H]2C(=O)N3CCC[C@H]3C(=O)N2[C@H]1c1ccc(O)cc1 | -0.247 (inactive) | -0.19 | 1.55 (inactive) | 0.507 (inactive) | 0.403 (inactive) | 0.253 (inactive) | 0.648 | -0.019 (inactive) | 0.901 (inactive) | 0.386 | -0.194 | 1.14 | -1.01 | -0.346 | -0.707 | -0.806 | -1.34 (inactive) | 0.26 | 0.698 | -0.608 (inactive)
11 | CCCC[C@H]1OB(O)C[C@H]2C1=C(COc1ccccc1)Cn1c(=O)n(-c3ccccc3)c(=O)n12 | 0.4 (inactive) | -0.06 | 2.14 (inactive) | 0.0541 (inactive) | 0.722 (inactive) | 0.0113 (inactive) | 0.279 | -0.281 (inactive) | -0.216 (inactive) | 0.779 | -0.428 | 0.75 | -0.561 | -0.206 | -1.28 | -2.12 | 0.16 (inactive) | 0.268 | -0.958 | -0.412 (inactive)
12 | [N-]=[N+]=NCc1ccccc1C[C@@]1(C(=O)NCCN2CCOCC2)N=C(c2ccc(OCCCO)cc2)O[C@@H]1c1ccccc1CN=[N+]=[N-] | 0.648 (inactive) | 0.565 | 26.4 (active) | 13.7 (active) | 1.2 (inactive) | 2.26 (inactive) | -0.213 | 0.528 (inactive) | 0.116 (inactive) | 2.24 | -0.628 | 0.671 | -0.399 | -2.59 | -2.77 | 0.787 | 0.0123 (inactive) | -1.06 | -0.797 | -1.13 (inactive)
13 | C=CC[C@]1(C(=O)NCC(O)CO)N=C(c2ccc(OCCCO)cc2)O[C@H]1c1ccccc1N=[N+]=[N-] (stereo not given in full) | 0.33 (inactive) | 0.658 | 34.3 (active) | 30.5 (active) | 2 (inactive) | 7.28 (inactive) | -0.33 | -0.357 (inactive) | 1.74 (inactive) | 0.781 | -0.402 | 0.864 | -0.735 | -1.16 | 0.736 | -0.285 | 0.13 (inactive) | -0.49 | 0.857 | 0.702 (inactive)
14 | C=C(COC)C(=O)CC[C@H](OC(=O)c1ccccc1-c1ccccc1C(=O)O)c1ccc(OCCO)cc1 | 0.146 (inactive) | 0.134 | 10.5 (active) | 1.72 (inactive) | 2 (inactive) | 0.626 (inactive) | -0.0494 | 0.00741 (inactive) | -0.221 (inactive) | -1.8 | -0.127 | 1.06 | -0.626 | -1.85 | -0.385 | -0.271 | -0.328 (inactive) | -0.463 | 0.463 | -0.276 (inactive)
15 | CC(C)C[C@@H]1NC(=O)[C@@H]2C[C@H](C(=O)NCc3ccc(F)cc3)[C@H](c3ccc(O)cc3)N2C1=O | 0.227 (inactive) | -0.0559 | 1.46 (inactive) | 0.328 (inactive) | -1.64 (inactive) | 0.424 (inactive) | 0.0668 | 0.468 (inactive) | -0.106 (inactive) | 1.18 | 0.0054 | 0.305 | -1.03 | -0.199 | -0.214 | 1.07 | 0.0421 (inactive) | 0.182 | 0.593 | 0.149 (inactive)
16 | CC(C)=CCCC(C)=CC(O)C1C=CC2C(=O)N(c3ccccc3)C(=O)C2N1Nc1ccc([N+](=O)[O-])cc1 (stereo not given) | -1.41 (inactive) | -0.131 | 8.34 (active) | 2.3 (inactive) | 1.04 (inactive) | 1.44 (inactive) | -0.563 | -0.381 (inactive) | -3.41 (inactive) | -0.516 | -0.498 | 0.701 | -0.0971 | -1.2 | -0.186 | -1.07 | -1.44 (inactive) | 0.417 | 1.41 | -0.214 (inactive)
